Test results reported in PubChem BioAssay AID652115 (Broad Institute, 2013).
Where “and” joins values, the source holds several entries; their conditions need not be identical. Equal values may be shown once. In all, about 330,000 compounds went through this assay and about 3,800 (1.2%) were called active. No stated cut-off is given here; in the data, active means inhibition above about 15%; inconclusive means no clear call, values can overlap the other calls; inactive means below that. Only a selection was taken, and actives are over-represented in it overall. The source holds several records for some structures; these can differ, active in one and inactive in another.

The compounds below were run against NAD-dependent protein deacylase sirtuin-5, mitochondrial (Homo sapiens) (UniProt Q9NXA8) (assay: blockers of sirtuin-5 deacylase activity – biochemical, fluorescence imaging, single point, set 5, primary screen (AID 652115)). Settings: Purified SirT5, succinyl-peptide AMC, trypsin-coupled fluorescence; at 15 µM; stronger effect = higher value.
Sequence of NAD-dependent protein deacylase sirtuin-5, mitochondrial (Homo sapiens) (Q9NXA8 whole entry, looked up): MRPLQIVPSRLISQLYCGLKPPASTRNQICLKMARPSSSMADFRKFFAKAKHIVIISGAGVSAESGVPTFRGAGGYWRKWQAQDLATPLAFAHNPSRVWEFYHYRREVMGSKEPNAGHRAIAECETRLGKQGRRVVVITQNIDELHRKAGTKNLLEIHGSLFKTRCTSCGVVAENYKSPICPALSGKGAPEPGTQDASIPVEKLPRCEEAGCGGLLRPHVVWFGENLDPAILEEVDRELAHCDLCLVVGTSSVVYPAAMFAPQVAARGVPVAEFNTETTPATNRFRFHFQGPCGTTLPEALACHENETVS
COc1ccc2c3c([nH]c2c1)[C@@H](CO)N(Cc1cccc(F)c1)CC31CN(CC2CC2)C1 was tested, and the inhibition was 3.68% (inactive). With CCOc1ccc(/C=C2\SC(=S)N(NC(=O)c3ccncc3)C2=O)cc1OC the inhibition was -1.31% (inactive). With C[C@@H]1CN([C@H](C)CO)C(=O)c2cc(C#CCC3CCCC3)cnc2O[C@H]1CN(C)Cc1ccccn1 the inhibition was -6.11% (inactive). In the case of O=C(N[C@H]1C=C[C@@H](CC(=O)N2CCN(c3ccccc3)CC2)O[C@@H]1CO)c1ccncc1, the inhibition is reported as -0.959% (inactive). With CN1c2ccc(Br)cc2[C@H]2[C@H](CCN2S(=O)(=O)c2ccc(F)cc2)[C@@H]1CO the inhibition was 0.059% (inactive). For COc1cccc(S(=O)(=O)Nc2ccc3c(c2)C(=O)N(C)C[C@@H](OC)[C@@H](C)CN[C@@H](C)CO3)c1, the inhibition was 5.28% (inactive). For O=S(=O)(c1ccc(F)cc1)N1CC[C@@H]2[C@@H](CO)Nc3ccc(-c4ccccc4F)cc3[C@@H]21, the inhibition was 7.3% (inactive). With N#C[C@H]1[C@H](c2ccc(-c3cccc(F)c3)cc2)[C@@H](CO)N1C(=O)NC1CCCC1 the inhibition was 3.71% (inactive). With Cc1cccnc1NC(=O)Cn1c(=O)oc2ccccc21 the inhibition was -0.084% (inactive). In the case of CCc1cccc(NC(=O)O[C@H]2[C@H](OC(=O)Nc3ccccc3-c3ccccc3)[C@H](OC(=O)Nc3ccccc3-c3ccccc3)[C@@H](OC)O[C@@H]2CO)c1, the inhibition is reported as 17.1% (active). With C[C@H](CO)N1C[C@H](C)[C@@H](CN(C)C(=O)Cc2ccncc2)Oc2ncc(C#CCN(C)C)cc2C1=O the inhibition was 6.32% (inactive). For O=C(O)C[C@@H]1C[C@@H]2c3cc(NC(=O)Nc4ccccc4)ccc3O[C@@H]2[C@H](CO)O1, the inhibition was -3.63% (inactive). With CCOc1ccccc1Nc1ccc(C(=O)O)cc1[N+](=O)[O-] the inhibition was -0.287% (inactive). In the case of C[C@H]1CN([C@@H](C)CO)C(=O)c2cc(NS(C)(=O)=O)ccc2O[C@H]1CN(C)C(=O)Nc1ccc(C(F)(F)F)cc1, the inhibition is reported as -4.07% (inactive). For C[C@@H]1CN([C@H](C)CO)S(=O)(=O)c2ccc(C#CC3CCCC3)cc2O[C@@H]1CN(C)C(=O)Cc1ccncc1, the inhibition was 6.26% (inactive). COc1ccc(S(=O)(=O)N(C)C[C@H]2OCCCC[C@H](C)Oc3ccc(NS(=O)(=O)c4ccc(F)cc4)cc3C(=O)N([C@@H](C)CO)C[C@@H]2C)cc1 was tested, and the inhibition was 20.4% (active). With C[C@H]1CN([C@@H](C)CO)C(=O)c2cc(C#CC3CCCC3)cnc2O[C@@H]1CN(C)C(=O)Cc1ccccn1 the inhibition was 0.934% (inactive). CCc1nnc(NS(=O)(=O)c2ccc(NC(=S)NC(=O)/C=C/c3cccs3)cc2)s1 was tested, and the inhibition was 9.43% (inactive). For CCCNC(=O)Nc1ccc2c(c1)C(=O)N(C)[C@H]1CC[C@H](CC(=O)NCC3CCCCC3)O[C@@H]1CO2, the inhibition was 31.7% (active). CCCNC(=O)Nc1ccc2c(c1)OC[C@H](C)N(C(=O)C1CCC1)C[C@H](C)[C@@H](OC)CN(C)C2=O was tested, and the inhibition was -2.08% (inactive). In the case of CCOC(=O)c1c(NC(=O)C2(C)Cc3ccccc3C(=O)O2)sc2c1CCCC2 (configuration not stated), the inhibition is reported as -3.61% (inactive). CN1CCN(C(=O)C[C@@H]2C=C[C@@H](NS(=O)(=O)c3cccc(F)c3)[C@@H](CO)O2)CC1 was tested, and the inhibition was 1.94% (inactive). O=C(Nc1nnc(C2CC2)s1)c1cc(Cl)sc1Cl was tested, and the inhibition was -1.4% (inactive). In the case of CC(C)NC(=O)N(C)C[C@@H]1Oc2ccc(NC(=O)C3CC3)cc2C(=O)N([C@@H](C)CO)C[C@H]1C, the inhibition is reported as 0.185% (inactive). In the case of Cc1ccccc1S(=O)(=O)N[C@@H]1CC[C@H](CCn2cc(-c3ccc(F)cc3)nn2)O[C@@H]1CO, the inhibition is reported as -4.75% (inactive). With COc1ccc2c3c([nH]c2c1)[C@H](CO)N(C(=O)c1ccncc1)CC31CCN(C(=O)c2ccncc2)CC1 the inhibition was 12.6% (inactive). For COc1ccc(S(=O)(=O)Nc2ccc3c(c2)C(=O)N([C@@H](C)CO)C[C@H](C)[C@H](CN(C)S(=O)(=O)c2ccc(F)cc2)OCCCC[C@@H](C)O3)cc1, the inhibition was 11.3% (inactive). With Cc1ccc(SCCC(=O)NCc2ccccn2)cc1 the inhibition was -1.1% (inactive). CO/N=C(\C(=O)N[C@@H]1C(=O)N2C(C(=O)O)=C(COC(C)=O)CS[C@H]12)c1csc(N)n1 (stereo in doubt) was tested, and the inhibition was -2.03% (inactive) and -4% (inactive) and 22.2% (active). CO[C@@H]1CN(C)C(=O)c2cc(NC(=O)C3CC3)ccc2OC[C@@H](C)N(Cc2nccs2)C[C@@H]1C was tested, and the inhibition was -0.135% (inactive). With COc1ccc(S(=O)(=O)N(C)C[C@@H]2OCCCC[C@@H](C)Oc3ccc(NS(=O)(=O)c4ccccc4)cc3C(=O)N([C@@H](C)CO)C[C@H]2C)cc1 the inhibition was 4.81% (inactive). OC[C@H]1[C@H](c2ccc(-c3cccnc3)cc2)[C@H]2CN(Cc3ccccn3)CCCCN21 was tested, and the inhibition was 15.6% (active). Cc1ccc(N2CC(C(=O)Nc3ccc(S(=O)(=O)N4CCCC4)cc3)CC2=O)cc1C (configuration not stated) was tested, and the inhibition was -0.84% (inactive). For C[C@@H]1CN([C@@H](C)CO)C(=O)c2cc(NC(=O)C3CC3)ccc2O[C@H]1CN(C)C, the inhibition was 41.9% (active) and -3.15% (inactive). With CCNC(=O)C[C@@H]1CC[C@H]2[C@@H](COC[C@@H](O)CN2C(=O)c2cc(Cl)cc(Cl)c2)O1 the inhibition was -2.11% (inactive). In the case of CNC(=O)c1ccc2nc(NC(C)=O)sc2c1, the inhibition is reported as 17.4% (active). In the case of O=C(NCCc1ccc(F)cc1)c1n[nH]c2ccccc12, the inhibition is reported as 9.38% (inactive). In the case of CN(Cc1ccccc1F)C[C@H]1[C@@H](c2ccccc2)[C@@H](CO)N1S(C)(=O)=O, the inhibition is reported as 0.402% (inactive). In the case of CN(C)C(=O)c1ccc(-c2ccccc2[C@@H]2[C@@H](C#N)N(C(=O)C3CCCC3)[C@H]2CO)cc1, the inhibition is reported as -3.26% (inactive). With CCCC#Cc1cnc2c(c1)C(=O)N([C@H](C)CO)C[C@H](C)[C@@H](CN(C)C(=O)c1cccnc1)O2 the inhibition was -3.74% (inactive). With CC(C)(O)C#Cc1ccc(CNC[C@H]2O[C@@H](n3cnc4c(=O)[nH]c(N)nc43)[C@H](O)[C@@H]2O)s1 the inhibition was -5.95% (inactive). In the case of O=C(NCCc1ccc(F)cc1)c1ccc(S(=O)(=O)N2CCCCC2)cc1, the inhibition is reported as -0.792% (inactive). C[C@@H]1CN([C@@H](C)CO)C(=O)c2cc(NC(=O)Cc3ccccc3)ccc2O[C@H]1CN(C)Cc1ccc(Cl)c(Cl)c1 was tested, and the inhibition was 14.1% (inactive).
